Reference: the supplement of paper PMC7393113
Values joined by “and” are separate entries in the source; they are usually repeats but may differ in a detail not shown here. Equal values may be shown once. Where a name gives a salt, the structure may show the parent alone. ± gives the standard deviation of the averaged measurements.

Tested on: iBMDM (immortalised mouse bone-marrow-derived macrophages), LPS-stimulated
Assay: mitochondrial superoxide (MitoSOX fluorescence) fold increase over unstimulated control; higher = more LPS-induced mitochondrial ROS (less inhibition)
Conditions: inhibitor concentration: 500 nM, LPS: 100 ng/ml
Summary of the method: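 Cells were immortalised mouse bone-marrow-derived macrophages, plated in triplicate and switched to phenol-red-free 1% FCS/DMEM for 20 h. Kinase inhibitors (500 nM, 30 min) preceded MitoSox loading (1 μM, 10 min) and LPS addition (100 ng/ml), with 510/580 nm fluorescence read every 60 min for 4 h. Mitochondrial superoxide is reported as averaged fold induction over untreated macrophages.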

Row | SMILES | mitochondrial superoxide (time after LPS: 1 h) | mitochondrial superoxide (time after LPS: 2 h) | mitochondrial superoxide (time after LPS: 4 h)
1 | CC(C)(C)Cn1c(N)nc2ccc(-c3[nH]c(C(C)(C)C)nc3-c3ccc(F)cc3)nc21 | 1.111 ± 0.0047 | 1.17 ± 0.032 | 1.33 ± 0.066
2 | C=CC(=O)Nc1cccc(Oc2nc(Nc3ccc(N4CCN(C)CC4)cc3OC)ncc2Cl)c1 | 1.42 ± 0.03 | 1.53 ± 0.052 | 1.68 ± 0.041
3 | C[C@@H]1COC(Nc2ccc3ncnc(Nc4ccc(OCc5nccs5)c(Cl)c4)c3c2)=N1 [Varlitinib] | 1.3 ± 0.019 | 1.39 ± 0.09 | 1.69 ± 0.08
4 | O=C(Nc1cc(C(F)(F)F)cc(C(F)(F)F)c1)c1cc(Cl)ccc1O | 0.988 ± 0.04 | 1.04 ± 0.033 | 1.01 ± 0.054
5 | Nc1nc(N)c(N=O)c(OCC2CCCCC2)n1 | 1.17 ± 0.03 | 1.25 ± 0.017 | 1.37 ± 0.074
6 | CN(C)Cc1cccc(N=C(c2ccccc2)c2c(O)[nH]c3cc(C(=O)N(C)C)ccc23)c1 | 1.11 ± 0.069 | 1.141 ± 0.011 | 1.31 ± 0.037
7 | Cc1c(Cn2c(C)nc3c(C(=O)O)cc(N4CCOCC4)cc32)cccc1C(F)(F)F | 1.394 ± 0.013 | 1.502 ± 0.0056 | 1.61 ± 0.048
8 | Cc1cc(Nc2nc(N[C@@H](C)c3ccc(F)cc3)c(C#N)cc2F)n[nH]1 | 1.09 ± 0.054 | 1.18 ± 0.028 | 1.31 ± 0.085
9 | CNC(=O)c1cc(Oc2ccc(NC(=O)Nc3cc(C(C)(C)C)nn3-c3ccc4ncccc4c3)c(F)c2)ccn1 [DCC-2036 (Rebastinib)] | 1.17 ± 0.012 | 1.33 ± 0.075 | 1.6 ± 0.03
10 | Nc1nc(N)c2nc(-c3cccc(O)c3)cnc2n1 | 1.03 ± 0.016 | 1.04 ± 0.043 | 1.09 ± 0.046
11 | CNC(=O)c1cc(COc2nnc(Nc3ccc(Cl)cc3)c3ccoc23)ccn1 [Telatinib] | 1.23 ± 0.036 | 1.33 ± 0.051 | 1.38 ± 0.11
12 | CC(C)n1nc(-c2ccc3oc(N)nc3c2)c2c(N)ncnc21 | 1.34 ± 0.018 | 1.57 ± 0.055 | 1.78 ± 0.051
13 | CN1CCN(C2CCN(C(=O)Nc3cc(Oc4ccc(NC(=O)C5(C(=O)Nc6ccc(F)cc6)CC5)c(F)c4)ccn3)CC2)CC1 [Golvatinib (E7050)] | 1.04 ± 0.073 | 1.08 ± 0.075 | 1.09 ± 0.071
14 | CC(C)n1nc(-c2cc3cc(O)ccc3[nH]2)c2c(N)ncnc21 | 1.03 ± 0.088 | 1.15 ± 0.12 | 1.28 ± 0.063
15 | Cn1cc(C2=C(c3ccc(Cl)cc3Cl)C(=O)NC2=O)c2ccccc21 | 1.46 ± 0.18 | 1.56 ± 0.22 | 1.68 ± 0.29
16 | CCOc1cc2ncc(C#N)c(Nc3ccc(F)c(Cl)c3)c2cc1NC(=O)/C=C/CN(C)C [Pelitinib (EKB-569)] | 1.2 ± 0.018 | 1.21 ± 0.049 | 1.32 ± 0.032
17 | Nc1ccc(-c2ccc3ncc4ccc(=O)n(-c5cccc(C(F)(F)F)c5)c4c3c2)cn1 [Torin 2] | 1.18 ± 0.042 | 1.17 ± 0.05 | 1.24 ± 0.1
18 | COc1cc(N2CCC(N3CCN(C)CC3)CC2)ccc1Nc1ncc(Cl)c(Nc2ccccc2S(=O)(=O)C(C)C)n1 | 1.24 ± 0.068 | 1.3 ± 0.019 | 1.47 ± 0.04
19 | CCN(CC)CCNC(=O)c1c(C)[nH]c(/C=C2\C(=O)Nc3ccc(F)cc32)c1C [Sunitinib Malate] | 1.61 ± 0.057 | 1.73 ± 0.072 | 1.7 ± 0.099
20 | O=C(c1cccc(Cl)c1F)N1CCN(Cc2cccc(Nc3nccs3)n2)CC1 | 1.15 ± 0.018 | 1.22 ± 0.048 | 1.37 ± 0.053
21 | CC(C)NC[C@@H](C(=O)N1CCN(c2ncnc3c2[C@H](C)C[C@H]3O)CC1)c1ccc(Cl)cc1 | 1.25 ± 0.045 | 1.49 ± 0.11 | 1.7 ± 0.094
22 | CS(=O)(=O)c1cccc(CNc2nc(Nc3ccc4c(c3)CCC(=O)N4)ncc2C(F)(F)F)c1 | 1.2 ± 0.044 | 1.24 ± 0.056 | 1.3 ± 0.014
23 | CN1CCN(CCOc2cc(OC3CCOCC3)c3c(Nc4c(Cl)ccc5c4OCO5)ncnc3c2)CC1 [Saracatinib (AZD0530)] | 1.516 ± 0.0097 | 1.63 ± 0.047 | 1.85 ± 0.073
24 | CO[C@H]1C[C@@H]2CC[C@@H](C)[C@@](O)(O2)C(=O)C(=O)N2CCCC[C@H]2C(=O)O[C@H]([C@H](C)C[C@@H]2CC[C@@H](OP(C)(C)=O)[C@H](OC)C2)CC(=O)[C@H](C)/C=C(\C)[C@@H](O)[C@@H](OC)C(=O)[C@H](C)C[C@H](C)/C=C/C=C/C=C/1C [Ridaforolimus (Deforolimus, MK-8669)] | 1.55 ± 0.087 | 1.592 ± 0.0072 | 1.78 ± 0.04
25 | C[C@@]1(C(=O)Nc2ccc(F)nc2)CCCN1c1nc(Nc2cc(C3CC3)n[nH]2)c2cccn2n1 | 1.38 ± 0.051 | 1.43 ± 0.06 | 1.45 ± 0.066
26 | O=c1sn(-c2cccc3ccccc23)c(=O)n1Cc1ccccc1 [Tideglusib] | 1.14 ± 0.068 | 1.17 ± 0.049 | 1.29 ± 0.062
27 | CNC(=O)c1ccccc1Sc1ccc2c(/C=C/c3ccccn3)n[nH]c2c1 [Axitinib] | 1.77 ± 0.17 | 1.78 ± 0.17 | 1.8 ± 0.058

Row | SMILES | mitochondrial superoxide (time after LPS: 1 h) | mitochondrial superoxide (time after LPS: 2 h) | mitochondrial superoxide (time after LPS: 4 h)
28 | O=c1ncn2nc(Sc3ccc(F)cc3F)ccc2c1-c1c(Cl)cccc1Cl | 1.16 ± 0.045 | 1.21 ± 0.014 | 1.28 ± 0.037
29 | CNC(=O)c1cc(Oc2ccc(NC(=O)Nc3ccc(Cl)c(C(F)(F)F)c3)cc2)ccn1 [Sorafenib] | 1.48 ± 0.09 | 1.45 ± 0.032 | 1.66 ± 0.029
30 | CC(C)CC(=O)Nc1n[nH]c2c1CN(C(=O)C1CCN(C)CC1)C2(C)C | 1.08 ± 0.049 | 1.13 ± 0.04 | 1.27 ± 0.079
31 | O=C(Nc1ccc(-c2ccnc(Nc3ccc(N4CCOCC4)cc3)n2)cc1)C1CCCN1 (centres undefined) | 1.21 ± 0.058 | 1.232 ± 0.011 | 1.3 ± 0.068
32 | COc1ccc(COc2cc3oc(=O)c4cc(C(C)O)ccc4c3cc2OC)cc1 (centres undefined) [Palomid 529 (P529)] | 1.1 ± 0.049 | 1.25 ± 0.08 | 1.41 ± 0.05
33 | CS(=O)(=O)N1CCc2c(-c3cnc(N)nc3)nc(N3CCOCC3)nc21 | 1.31 ± 0.047 | 1.48 ± 0.024 | 1.55 ± 0.025
34 | CS(=O)(=O)N1CCN(Cc2cc3nc(-c4cccc5[nH]ncc45)nc(N4CCOCC4)c3s2)CC1 | 1.28 ± 0.025 | 1.42 ± 0.027 | 1.6 ± 0.041
35 | NC(=O)c1cnc(N[C@@H]2CCCC[C@@H]2N)nc1Nc1cccc(-n2nccn2)c1 | 1.38 ± 0.058 | 1.57 ± 0.08 | 1.71 ± 0.11
36 | CC[C@@H]1C(=O)N(C)c2cnc(Nc3ccc(C(=O)N[C@H]4CC[C@H](N5CCN(CC6CC6)CC5)CC4)cc3OC)nc2N1C(C)C [Volasertib (BI 6727)] | 1.18 ± 0.016 | 1.27 ± 0.026 | 1.37 ± 0.043
37 | COc1c(C)c(C(=O)c2ccc(N)c(C(=O)O)c2)n2ccccc12 | 1.19 ± 0.076 | 1.26 ± 0.036 | 1.32 ± 0.062
38 | Cc1c(CN2CCN(C(=O)[C@H](C)O)CC2)sc2c(N3CCOCC3)nc(-c3cnc(N)nc3)nc12 | 1.266 ± 0.011 | 1.44 ± 0.057 | 1.5 ± 0.061
39 | COc1cc(Nc2nc3ccccc3nc2NS(=O)(=O)c2ccc(NC(=O)c3ccc(C)c(OC)c3)cc2)cc(OC)c1 | 1.17 ± 0.022 | 1.23 ± 0.06 | 1.33 ± 0.061
40 | CNC(=O)c1cccc(-c2ccc3c(N4CCOC[C@@H]4C)nc(N4CCOC[C@@H]4C)nc3n2)c1 | 1.18 ± 0.058 | 1.46 ± 0.074 | 1.66 ± 0.1
41 | COc1cc(OC)c(/C=C/S(=O)(=O)Cc2ccc(OC)c(NCC(=O)O)c2)c(OC)c1 | 1.071 ± 0.0096 | 1.15 ± 0.084 | 1.23 ± 0.086
42 | N#CC[C@H](C1CCCC1)n1cc(-c2ncnc3[nH]ccc23)cn1 | 1.19 and 1.09 | 1.29 and 1.15 | 1.35 and 1.29
43 | N#CC(=Cc1ccc(O)c(O)c1)C(=O)NCc1ccccc1 [AG-490 (Tyrphostin B42)] | 1.35 ± 0.052 | 1.36 ± 0.041 | 1.44 ± 0.097
44 | Cc1ccc(C(=O)Nc2cccc(C(F)(F)F)c2)cc1Nc1nc(-c2cccnc2)nc2c1cnn2C | 1.23 ± 0.037 | 1.27 ± 0.013 | 1.38 ± 0.083
45 | COc1cccc2cc(-c3nc([C@H]4CC[C@H](C(=O)O)CC4)n4ncnc(N)c34)[nH]c12 | 1.3 ± 0.046 | 1.39 ± 0.018 | 1.52 ± 0.017
46 | C[C@@H]1CCN(C(=O)CC#N)C[C@@H]1N(C)c1ncnc2[nH]ccc12 | 1.12 and 1.28 | 1.21 and 1.4 | 1.3 and 1.58
47 | Cc1cc(Nc2cc(N3CCN(C)CC3)nc(/C=C/c3ccccc3)n2)n[nH]1 | 1.19 ± 0.044 | 1.21 ± 0.011 | 1.32 ± 0.03
48 | CCc1cncnc1N1CCN(Cc2nc3ccc(C(F)(F)F)cc3[nH]2)CC1 | 1.12 ± 0.073 | 1.23 ± 0.037 | 1.34 ± 0.1
49 | Cc1ccc(NC(=O)c2ccc(CN3CCN(C)CC3)cc2)cc1Nc1nc(-c2cccnc2)cs1 [Masitinib (AB1010)] | 1.44 ± 0.013 | 1.52 ± 0.067 | 1.72 ± 0.12
50 | CCS(=O)(=O)Nc1ccc2[nH]c(O)c(C(=Nc3ccc(CN4CCCCC4)cc3)c3ccccc3)c2c1 [Hesperadin] | 1.1 ± 0.02 | 1.13 ± 0.031 | 1.28 ± 0.046
51 | Cc1ccc(NC(=O)c2ccc(CN3CCN(C)CC3)cc2)cc1Nc1nccc(-c2cccnc2)n1 [Imatinib (STI571)] | 1.28 ± 0.061 | 1.39 ± 0.18 | 1.49 ± 0.12
52 | Cc1[nH]nc2ccc(-c3cncc(OC[C@@H](N)Cc4ccccc4)c3)cc12 | 1.24 ± 0.1 | 1.43 ± 0.11 | 1.68 ± 0.098
53 | C#Cc1cccc(Nc2ncnc3cc(OCCOC)c(OCCOC)cc23)c1 [Erlotinib HCl (OSI-744)] | 1.62 ± 0.033 | 1.66 ± 0.076 | 1.76 ± 0.048
